A short description of assay [1]: binders of probe aFSTL3 on microarray, primary screen, stem cell growth factor project, biochemical, small-molecule microarray, fluorescence 635/667 (AID 1064).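 Note: measures binding of the biotinylated anti-FSTL3 antibody to printed compounds.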 Conditions: higher = more signal.
The nature of assay [2]: binders from COS7 lysate, DM2A8 probe, primary screen, torsin A project, cell lysate, small-molecule microarray, fluorescence 635/667 (AID 1065). Conditions: higher = more signal, COS7 lysate expressing mutant human TOR1A.
Assay [3] in a line: binders of probe aFGF2 on microarray, primary screen, stem cell growth factor project, biochemical, small-molecule microarray, fluorescence 635/667 (AID 1067).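 Note: measures binding of biotinylated aFGF2 protein to printed compounds on slides; z-score merges feature fluorescence and signal-to-noise across triplicate slides.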 The settings on record: higher = more signal.
Assay [4] in a line: binders of probe aFGF10 on microarray, primary screen, stem cell growth factor project, biochemical, small-molecule microarray, fluorescence 635/667 (AID 1071).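 Note: score merges 667 nm spot intensity and signal to noise from triplicate slides.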 Conditions: higher = more signal.
The target of assay [5] is Neurogenic locus notch homolog protein 2 (Homo sapiens) (UniProt Q04721). Put plainly: Notch2 binders on small-molecule microarrays, primary screen, biochemical, small-molecule microarray, 635 nm fluorescence, stem cell growth factors (AID 1073). The settings on record: Notch2 binding, higher = more signal.
Assay [6] concerns the target Pro-neuregulin-1, membrane-bound isoform (Homo sapiens) (UniProt Q02297). Put plainly: NRG1 binders on small-molecule microarrays, primary screen, psychiatric disease protein project, biochemical, small-molecule microarray, fluorescence 635/667 (AID 1075).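 Note: score combines 667 nm spot fluorescence with signal to noise.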 Conditions: NRG1 binding, 635 nm fluorescence, higher = more signal.
Assay [7] concerns Neuregulin-1 EGF-like domain. The assay can be described thus: binders of neuregulin-1 EGF-like domain, primary screen, biochemical, small-molecule microarray, 635 nm fluorescence (AID 1081).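 Note: binding of the protein to compounds printed on small-molecule microarray slides.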 The settings on record: small-molecule microarray binding, higher = more signal.
Assay [8] can be described thus: FRG1 promoter luciferase signal modulators, primary screen, FRG1 inhibition for FSHD, cell-based, C2C12 myotubes, firefly/Renilla luciferase, luminescence (AID 1084). Conditions: higher = more signal, called active from +8 up or from −8 down.
The nature of assay [9]: binders of probe aFST on microarray, primary screen, stem cell growth factor project, biochemical, small-molecule microarray, fluorescence 635/667 (AID 1086).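 Note: score merges 667 nm fluorescence with signal-to-noise of each printed compound spot.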 The settings on record: higher = more signal.
Assay [10] is described as follows: binders of probe aHhip on microarray, primary screen, stem cell growth factor project, biochemical, small-molecule microarray, fluorescence 635/667 (AID 1087).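 Note: score merges spot fluorescence at 667nm with spot signal to noise ratio.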 Conditions: higher = more signal.

Calls of active or inactive are those of the source.

Pro-neuregulin-1, membrane-bound isoform (Homo sapiens), sequence (Q02297 whole entry, looked up, the tested form may be a part, canonical isoform): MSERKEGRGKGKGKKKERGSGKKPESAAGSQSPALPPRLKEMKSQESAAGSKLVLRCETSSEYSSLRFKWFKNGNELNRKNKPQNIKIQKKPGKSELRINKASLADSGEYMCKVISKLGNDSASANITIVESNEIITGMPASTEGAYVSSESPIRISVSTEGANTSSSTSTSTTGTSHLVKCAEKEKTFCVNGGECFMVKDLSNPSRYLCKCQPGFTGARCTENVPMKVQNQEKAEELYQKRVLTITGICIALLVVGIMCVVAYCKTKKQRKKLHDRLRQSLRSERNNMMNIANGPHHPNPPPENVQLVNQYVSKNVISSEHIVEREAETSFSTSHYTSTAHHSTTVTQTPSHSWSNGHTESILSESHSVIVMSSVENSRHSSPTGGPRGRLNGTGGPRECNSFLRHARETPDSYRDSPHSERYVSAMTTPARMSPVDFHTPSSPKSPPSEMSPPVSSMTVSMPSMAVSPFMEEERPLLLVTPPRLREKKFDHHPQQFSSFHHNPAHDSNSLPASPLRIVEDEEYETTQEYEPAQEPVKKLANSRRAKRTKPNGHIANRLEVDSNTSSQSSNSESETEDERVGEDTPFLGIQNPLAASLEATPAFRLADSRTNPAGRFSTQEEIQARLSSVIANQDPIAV
Neurogenic locus notch homolog protein 2 (Homo sapiens), sequence (Q04721 whole entry, looked up, canonical isoform): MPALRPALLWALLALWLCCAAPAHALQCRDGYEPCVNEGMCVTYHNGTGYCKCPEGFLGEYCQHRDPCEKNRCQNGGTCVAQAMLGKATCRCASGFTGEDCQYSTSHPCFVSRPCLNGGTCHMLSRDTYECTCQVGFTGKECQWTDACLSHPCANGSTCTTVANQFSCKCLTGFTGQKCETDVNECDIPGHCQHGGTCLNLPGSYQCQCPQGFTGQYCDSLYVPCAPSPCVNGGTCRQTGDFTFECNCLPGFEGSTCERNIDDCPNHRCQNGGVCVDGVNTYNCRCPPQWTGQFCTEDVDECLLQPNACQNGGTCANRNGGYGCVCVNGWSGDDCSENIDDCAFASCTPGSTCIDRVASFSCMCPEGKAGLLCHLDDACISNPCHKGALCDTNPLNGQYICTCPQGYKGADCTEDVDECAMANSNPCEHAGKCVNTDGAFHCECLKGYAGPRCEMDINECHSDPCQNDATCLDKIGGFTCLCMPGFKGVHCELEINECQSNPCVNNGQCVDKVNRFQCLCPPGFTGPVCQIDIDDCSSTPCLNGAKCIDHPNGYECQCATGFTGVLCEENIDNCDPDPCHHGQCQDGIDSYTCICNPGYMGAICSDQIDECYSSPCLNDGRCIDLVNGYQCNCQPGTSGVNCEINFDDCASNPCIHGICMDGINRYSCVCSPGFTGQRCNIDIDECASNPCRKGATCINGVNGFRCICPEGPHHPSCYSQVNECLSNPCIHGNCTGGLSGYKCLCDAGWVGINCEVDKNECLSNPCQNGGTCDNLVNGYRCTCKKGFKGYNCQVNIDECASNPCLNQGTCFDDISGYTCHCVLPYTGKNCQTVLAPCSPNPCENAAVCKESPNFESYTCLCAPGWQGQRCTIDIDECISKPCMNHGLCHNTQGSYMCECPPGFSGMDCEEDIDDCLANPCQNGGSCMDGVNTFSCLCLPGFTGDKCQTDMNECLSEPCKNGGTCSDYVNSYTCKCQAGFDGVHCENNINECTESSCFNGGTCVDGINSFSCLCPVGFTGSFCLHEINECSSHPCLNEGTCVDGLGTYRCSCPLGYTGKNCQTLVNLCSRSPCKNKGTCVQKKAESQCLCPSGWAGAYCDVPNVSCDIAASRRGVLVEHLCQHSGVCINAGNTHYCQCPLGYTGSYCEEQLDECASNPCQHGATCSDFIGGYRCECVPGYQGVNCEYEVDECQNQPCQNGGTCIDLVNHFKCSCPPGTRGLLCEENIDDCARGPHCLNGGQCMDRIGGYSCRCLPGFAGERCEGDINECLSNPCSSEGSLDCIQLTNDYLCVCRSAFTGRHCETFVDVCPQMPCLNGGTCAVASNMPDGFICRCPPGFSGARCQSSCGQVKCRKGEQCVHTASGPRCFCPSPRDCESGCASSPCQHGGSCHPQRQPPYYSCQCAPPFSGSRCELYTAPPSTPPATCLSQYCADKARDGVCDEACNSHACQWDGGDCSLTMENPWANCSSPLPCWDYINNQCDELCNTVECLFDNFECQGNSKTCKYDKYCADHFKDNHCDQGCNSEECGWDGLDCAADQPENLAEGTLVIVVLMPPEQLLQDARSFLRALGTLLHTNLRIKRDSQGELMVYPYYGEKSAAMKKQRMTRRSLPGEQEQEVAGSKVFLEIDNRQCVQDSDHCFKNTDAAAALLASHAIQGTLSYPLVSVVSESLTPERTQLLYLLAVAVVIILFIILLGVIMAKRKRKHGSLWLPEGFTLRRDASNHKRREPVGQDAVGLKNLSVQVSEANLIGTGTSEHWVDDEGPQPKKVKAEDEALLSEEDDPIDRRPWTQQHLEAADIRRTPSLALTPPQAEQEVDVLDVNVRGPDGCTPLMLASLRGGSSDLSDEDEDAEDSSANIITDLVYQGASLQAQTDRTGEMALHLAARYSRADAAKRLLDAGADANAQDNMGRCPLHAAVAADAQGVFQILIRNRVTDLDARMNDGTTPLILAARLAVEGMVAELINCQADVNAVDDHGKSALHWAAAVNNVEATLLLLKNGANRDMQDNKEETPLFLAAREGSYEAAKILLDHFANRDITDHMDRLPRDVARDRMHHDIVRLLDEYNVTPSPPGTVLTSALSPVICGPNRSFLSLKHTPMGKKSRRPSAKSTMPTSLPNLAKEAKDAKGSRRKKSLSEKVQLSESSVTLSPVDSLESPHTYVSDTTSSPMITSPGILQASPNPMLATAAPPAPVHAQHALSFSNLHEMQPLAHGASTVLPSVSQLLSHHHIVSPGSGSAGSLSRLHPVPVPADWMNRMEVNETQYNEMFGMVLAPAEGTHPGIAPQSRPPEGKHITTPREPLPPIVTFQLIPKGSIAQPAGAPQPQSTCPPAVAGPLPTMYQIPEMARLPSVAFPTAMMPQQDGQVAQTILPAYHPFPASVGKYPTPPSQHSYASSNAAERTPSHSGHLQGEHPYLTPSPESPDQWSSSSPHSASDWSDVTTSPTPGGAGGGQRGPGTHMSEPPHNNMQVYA

`COc1ccc(CCN2C(=O)[C@@]3(c4ccc([N+](=O)[O-])cc4)CC(=O)N(C4CCCCC4)[C@@H]3c3ccc(CO)cc32)cc1`: the composite z-score in assay [1] was -0.126; in [2], 0.0269; in [3], -0.148; in assay [4], -0.0632; in [5], -0.0731; in assay [6], 0.0125. The composite z-score was 1.46 in [7], -0.135 in assay [9] and -0.0994 in [10]. Besides, in assay [8], the z-score was 0.912 (inactive).
Consider `CN1C(=O)C2C=CC(C(O)c3cc(C(F)(F)F)cc(C(F)(F)F)c3)N(N3CCCCC3)C2C1=O` (stereo not given), for which the composite z-score in assay [1] was 0.104; in assay [2] it was -0.392; in assay [3], 0.0173; in assay [4], 0.395; in assay [5], 1.41; in assay [6], 0.416. Besides, the composite z-score in assay [7] is 0.892; in assay [9] it was 0.498; in assay [10] it was -0.335. In assay [8], the z-score was 0.215 (inactive).
On to `CC(C)c1ccc(NN2C(C(O)c3cc(C(F)(F)F)cc(C(F)(F)F)c3)C=CC3C(=O)N(c4ccccc4)C(=O)C32)cc1` (stereo not given), for which the composite z-score in assay [1] was 0.43; in assay [2] it was -0.165; in assay [3], -0.0165; in assay [4] it was 0.13; in assay [5], 1.24; in assay [6], 1.69. Besides, the composite z-score in assay [7] was 1.28; in assay [9] it was 0.273; in assay [10] it was 0.213. Also, the z-score in assay [8] was 0.0782 (inactive).
On to `COc1cc(CO)cc(I)c1O[C@H]1C=C(C(=O)NCCO)C[C@@H](N(CCN2CCOCC2)C(=O)C2CCOC2)[C@@H]1O` (stereo not given in full), for which the composite z-score was -0.458 in assay [1]; 0.158 in assay [2]; -0.12 in assay [3]; 0.501 in assay [4]; -0.0056 in [5]; -0.0813 in assay [6]. Besides, the composite z-score is -0.479 in [7], 0.0409 in [9] and 1.25 in assay [10]. The z-score in assay [8] is -1.22 (inactive).
`CN(C)C(=O)[C@@]1(Cc2ccccc2)N=C(c2ccc(OCCCO)cc2)O[C@H]1c1ccccc1N=[N+]=[N-]`: the composite z-score is 0.0567 in assay [1]; -0.204 in assay [2]; 0.061 in assay [3]; 0.64 in assay [4]; 1.55 in assay [5]; 1.56 in assay [6]. The figures for the composite z-score in [7], in assay [9] and in assay [10] were 1.12, 1.69 and -0.353, respectively. Further, the z-score in assay [8] was -1.66 (inactive).
On to `O=C(O)[C@@]1(CCS(=O)(=O)c2ccccc2)COC(c2ccc(OCCCO)cc2)=N1`, for which the composite z-score was 0.803 in assay [1]; -0.715 in assay [2]; -0.196 in [3]; -0.0573 in assay [4]; -0.243 in [5]; 0.964 in assay [6]. Moreover, the figures for the composite z-score in assay [7], in assay [9] and in [10] were 1.35, -0.0694 and 0.35, respectively. Also, the z-score in assay [8] was 0.143 (inactive).
For the compound `COC(=O)C=C(CC(O)c1cccc(Cl)c1)OC` (stereo not given), the composite z-score in assay [1] is 1.55; in assay [2], 0.172; in assay [3], 0.54; in assay [4] it was 0.0631; in [5], -0.0372; in assay [6], 1.76. Further, the composite z-score in assay [7] is 1.21; in [9], 1.65; in assay [10], -0.0879. In [8], the z-score was -4.2 (inactive).
With `[N-]=[N+]=NCc1ccccc1C[C@]1(C(=O)O)N=C(c2ccc(OCCCO)cc2)O[C@H]1c1ccccc1N=[N+]=[N-]`, the composite z-score in assay [1] was -0.146; in [2], 0.268; in [3], -0.0004; in assay [4] it was 0.833; in [5] it was 1.52; in assay [6], 1.78. Further, the composite z-score in [7] stood at 1.25; in assay [9] it was 0.921; in assay [10], 0.138. Moreover, the z-score in [8] is -1.47 (inactive).
Regarding `CC(CO)N1C(=O)[C@@H]2C3C(=O)OCCC/C=C\[C@H]3OC23C=CCN(c2ccc4ccccc4c2)C(=O)[C@@H]13` (stereo not given in full), the composite z-score is 0.122 in assay [1]; -0.933 in [2]; -0.118 in assay [3]; -0.594 in [4]; -0.874 in assay [5]; 0.168 in assay [6]. The composite z-score in assay [7] was 1.26; in assay [9], -0.576; in assay [10], -0.0994. Further, the z-score in [8] is -0.775 (inactive).
Turning to `COCCCNC(=O)[C@@]1(Cc2ccccc2)N=C(c2ccc(OCCCO)cc2)O[C@H]1c1ccccc1`, the composite z-score in assay [1] amounted to 0.743; in assay [2], 1.2; in assay [3], 0.298; in [4] it was 0.155; in [5], 0.82; in assay [6] it was 1.38. Besides, the values for the composite z-score in assay [7], in assay [9] and in assay [10] were 1.33, 1.08 and 1.17, respectively. For the same compound, the z-score in [8] is -1.4 (inactive).
On to `COc1ccc(C(=O)Nc2cccc(CN3C(=O)[C@]4(O[C@H](CCO)[C@@H]([Si](C)(C)c5ccc(OC)cc5)[C@@H]4C)c4ccccc43)c2)cc1`, for which the composite z-score is -0.442 in [1]; 0.193 in [2]; -0.102 in [3]; 0.285 in [4]; 0.484 in [5]; 0.621 in [6]. The results for the composite z-score in [7], in assay [9] and in assay [10] were 1.09, 0.439 and -0.179, respectively. Moreover, the z-score in [8] is -3.19 (inactive).
`CS(=O)(=O)CCOC(=O)C1=CC(CCCO)=CC(c2ccc(CN3CCCC3)cc2)N(Cc2cc3c(cc2Br)OCO3)C=C1C(=O)OCCS(C)(=O)=O` (stereo not given): the composite z-score was determined as 0.26 in assay [1]; 1.77 in [2]; 0.127 in [3]; 1.22 in assay [4]; 1.38 in assay [5]; 2.1 in assay [6]. Further, the values for the composite z-score in assay [7], in assay [9] and in [10] were 1.25, 0.624 and 0.224, respectively. The z-score in assay [8] was -0.271 (inactive).
Turning to `C=C(COC)/C(=C/C[C@H](OC(=O)c1ccncc1)c1ccc(OCCO)cc1)c1cnc2ccccc2c1`, the composite z-score is -0.219 in assay [1]; 0.833 in [2]; 0.0485 in assay [3]; 0.97 in [4]; 1.57 in assay [5]; 1.4 in assay [6]. Besides, the figures for the composite z-score in [7], in assay [9] and in assay [10] were 1.14, 1.14 and 0.12, respectively. The z-score in assay [8] is 1.87 (inactive).
On to `CC(C)(C)OC(=O)CC[C@]12N=C(c3ccc(OCCCO)cc3)O[C@H]1c1ccccc1N(CCS(=O)(=O)c1ccccc1)C2=O`, for which the composite z-score in assay [1] is 0.144; in assay [2], 0.433; in assay [3] it was -0.0024; in [4] it was 0.137; in assay [5], 1.42; in assay [6] it was 0.882. For the same compound, the figures for the composite z-score in [7], in [9] and in assay [10] were 1.26, 0.682 and 0.0139, respectively. The z-score in assay [8] is 0.281 (inactive).
As to `C[C@@H]1ON(c2cccc(C(=O)OC(C)(C)C)c2)[C@H](c2ccc(Br)cc2)[C@H]1C(=O)N1C(=O)OC[C@H]1Cc1ccccc1`, the composite z-score in [1] was -0.532; in assay [2] it was 0.351; in [3] it was -0.031; in assay [4], 0.511; in [5], 1.37; in [6], 0.457. The composite z-score turned out to be 0.958 in assay [7], 0.625 in assay [9] and 0.245 in [10]. For the same compound, the z-score in assay [8] is -0.295 (inactive).
